D2 antagonist: antagonists of human D2 dopamine receptor; inhibition, % at 10 µM; AID 485344; HEK293 TREx D2 cells, calcium flux, dopamine EC80; 2% of 340,000 active; P14416; in the data active = inhibition above about 30%; inactive = below that, where a call was filed
Target sequence (P14416 whole entry, looked up): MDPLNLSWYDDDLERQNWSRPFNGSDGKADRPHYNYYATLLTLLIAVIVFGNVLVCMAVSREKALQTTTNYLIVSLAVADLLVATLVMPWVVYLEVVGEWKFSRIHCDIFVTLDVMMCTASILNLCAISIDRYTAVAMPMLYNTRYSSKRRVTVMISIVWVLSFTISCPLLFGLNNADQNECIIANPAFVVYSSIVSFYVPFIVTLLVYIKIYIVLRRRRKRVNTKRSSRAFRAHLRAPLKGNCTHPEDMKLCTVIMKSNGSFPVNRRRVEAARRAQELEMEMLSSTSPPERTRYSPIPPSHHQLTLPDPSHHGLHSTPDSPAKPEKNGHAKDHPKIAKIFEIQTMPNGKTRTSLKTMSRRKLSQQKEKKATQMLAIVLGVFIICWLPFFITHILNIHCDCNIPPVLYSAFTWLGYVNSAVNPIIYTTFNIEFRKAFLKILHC
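HEK293 T-REx D2 cells, tet-induced, calcium dye no-wash. Cpd pintool add, 180 s kinetic, then EC80 DA, 180 s kinetic. Ca flux read.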
D2 PAM-1: positive allosteric modulators of human D2 dopamine receptor. P14416. HEK293 T-REx D2, calcium flux, EC20 dopamine potentiation. potentiation, % at 10 µM. 0.34% of 340,000 active. AID 485347;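 active = potentiation over 3 SD above the plate norm, cut at about 30% in these data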
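Calcium flux readout, no-wash dye, 1 read/s. Inducible HEK293 Trex D2 line, overnight 30 C. Compound alone 180 s (agonist flags), then EC20 dopamine, another 180 s to score potentiation.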
D2 ag-1: activates the human D2 dopamine receptor. P14416. HEK293 T-REx D2 cells, calcium flux agonist mode. activation, % at 2 µM. 0.53% of 340,000 active. AID 485358;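 active = activation over 3 SD above normal in the single-dose calcium agonist read, cut at about 30% in these data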
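Agonism is scored from calcium flux in a force-coupled, inducible HEK293 cell line expressing D2, read kinetically for 180 s after compound addition against dopamine controls.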
D2 ag-2: agonists of human D2 dopamine receptor (beta-arrestin); activation, % (concentration not given with the values); 0.084% of 360,000 active; P14416; DiscoveRx PathHunter D2 beta-arrestin, luminescence, 90 min; 100% = 57 uM dopamine signal; in the data active = activation above about 40%; inconclusive = between about 15% and that limit
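Agonist mode: compounds alone added to overnight-plated D2 PathHunter cells for 90 min at 37 C, with 57 uM final dopamine (EC100) defining full response. Beta-arrestin recruitment detected by chemiluminescent reagent, read after 1 h at ambient temperature.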
D2 PAM-2: human D2 receptor positive allosteric modulation; DiscoveRx D2 beta-arrestin cells, luminescence, 90 min; 100% = 57 uM dopamine signal; potentiation, % (concentration not given with the values); 0.23% of 360,000 active; in the data active = potentiation above about 50%; inconclusive = mostly about 30% to 49%
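D2 cells co-treated with compound plus 50 nM dopamine (EC20) for 90 min at 37 deg C to detect potentiation. Beta-arrestin recruitment was read as enzyme-fragment luminescence after 1 h at ambient temperature. Full response was set by 57 uM dopamine.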
D3 arrestin ag: D3 receptor agonism confirmed, beta-arrestin readout; Potency, µM (titrated, usually from 76.9 µM), hits mostly activators; shares compounds with D2 ag-1; 4% of 2,300 active; DiscoveRx D3 beta-arrestin cells, luminescence, 90 min; also: nearly all actives have a fitted effect of over 70% in size
D2 ag-3: D2 receptor agonism, beta-arrestin counterscreen; shares compounds with D2 ag-1; DiscoveRx PathHunter D2 beta-arrestin, luminescence, 90 min; response scale: percent relative to full dopamine signal; Potency, µM (top dose mostly 76.9 µM), hits mostly activators; 5.9% of 2,300 active; AID 720507; also: nearly all actives have a fitted effect of over 70% in size
A number is an active result; n = inactive; u = inconclusive; x = no result given. Only some compounds are listed: those with a hit (about 2.4% of all), similar ones and a draw of the others. Unless noted, calls follow the shape of the dose curve; as a rule, active = well fitted activation curve with a large enough effect; inconclusive = small, poorly fitted or top-dose-only effect; inactive = flat fitted curve, though single readings scatter.

SMILES | D2 antagonist | D2 PAM-1 | D2 ag-1 | D2 ag-2 | D2 PAM-2 | D3 arrestin ag | D2 ag-3
CCCN1C(=O)/C(=C/c2ccc(N3CCCC3)c(C)c2)NC1=S | x | x | x | n | n | x | x
O=C1CN(C(=O)COc2ccc(Cl)cc2)C(c2ccccc2)c2cc(Br)ccc2N1 (stereo not given) | x | n | n | x | x | x | x
COCC(=O)Nc1nnc(-c2ccc(C(C)(C)C)cc2)s1 | n | n | n | n | n | n | n
O=C(c1ccco1)N1CCN(Cc2ccccc2F)CC1 | 80.3 | n | 78.2 | 75.3 | n | u | u
c1ccc(N2CCN(C3CC4CCC3C4)CC2)cc1 (stereo not given) | 87 | n | 54 | n | n | n | n
CCN(CC)S(=O)(=O)c1ccc(C(=O)OCCN2C(=O)c3cccc4c(N5CCOCC5)ccc(c34)C2=O)cc1 | n | n | n | n | n | x | x
COc1ccc(CC2CC(=O)N(c3ccc(C)cc3)C2=O)cc1 (stereo not given) | n | n | n | n | n | x | x
Cc1ccc(C)c(N/C(N)=N/c2nc(C)cc(C)n2)c1 | n | n | 56 | n | n | n | n
O=C(NCc1ccc2c(c1)OCO2)c1nc(Cn2cc(Br)cn2)no1 | x | x | x | n | n | n | n
Nc1ccn(CC(=O)NCc2ccc3[nH]ccc3c2)c(=O)n1 | n | n | n | n | n | n | u
O=C(CN1C(=O)c2ccccc2C1=O)NCCc1c[nH]c2ccccc12 | n | n | n | n | n | x | x
CCCNC(=O)C1(C)CCCN(C(=O)c2c(F)ccc(C)c2F)C1 (stereo not given) | x | x | x | n | n | x | x
Cc1ccc(S(=O)(=O)c2nc(-c3ccccc3)oc2N2CCCCCC2)cc1 | x | n | n | x | x | x | x
Cc1cccc(NC(=O)c2sc3nc(N4CCOCC4)c4c(c3c2N)CC(C)(C)OC4)c1 | x | n | n | x | x | x | x
CCc1ccccc1NC(=O)Cn1nc(N2CCN(c3ccccc3OC)CC2)ccc1=O | x | n | n | x | x | x | x
O=C1c2ccccc2C(Nc2ccc(S(=O)(=O)N3CCCCCC3)cc2)N1c1ccccn1 (stereo not given) | n | n | n | n | n | x | x
COc1ccccc1OCCCCN1CCN(c2ccccc2OC)CC1 | n | n | n | n | n | x | x
CCCc1nc2ccccc2n1CC(O)COc1ccc(C(=O)OC)cc1 (stereo not given) | x | n | n | x | x | x | x
COc1ccc(-c2cc(C(F)(F)F)nc(SCC(=O)NCc3ccc(Cl)cc3)n2)cc1 | x | n | x | x | x | x | x
CCN1CC2=C(OC(N)=C(C#N)C2c2cccs2)/C(=C/c2cccs2)C1 (stereo not given) | x | x | x | n | n | n | n
O=C1N=C(N2CCOCC2)S/C1=C\c1ccc(-c2ccccc2Cl)o1 | n | n | 42 | n | n | n | u
COc1cc(OC)cc(C(=O)NC(C(=O)NCc2ccccn2)C(C)C)c1 (stereo not given) | n | n | n | n | n | x | x
Cc1cc(C)n2nc(-c3ccc(F)cc3)nc2n1 | x | x | x | n | n | n | n
CCCN(CC(=O)Nc1ccccc1OC)C(=O)CSC(=S)N1CCCC1 | n | n | n | n | n | n | n
CC(NC(=O)C(=O)N1CCOCC1)C(c1cccs1)N1CCN(c2ccccc2)CC1 (stereo not given) | n | n | 44.3 | n | n | n | n
SMILES | D2 antagonist | D2 PAM-1 | D2 ag-1 | D2 ag-2 | D2 PAM-2 | D3 arrestin ag | D2 ag-3
COC(=O)c1cc2oc(C)cc2n1CC(=O)Nc1cc(Cl)ccc1OC | x | n | n | x | x | x | x
O=C(CN1CCN(c2ccccn2)CC1)Nc1ccc(F)c(F)c1 | n | n | 52.2 | u | n | u | n
O=C(c1ccc(Nc2nc3ccccc3n3nnnc23)cc1)N1CCN(c2ccc(F)cc2)CC1 | x | n | n | x | x | x | x
COc1ccc(OC)c(CN2CCN(c3ccccc3OC)CC2)c1 | n | n | n | n | n | x | x
COC(=O)c1ccc(C(=O)OC)c(NC(=O)CN2CCN(c3ccccc3)CC2)c1 | n | n | n | n | n | x | x
Cc1cccc(C(=O)NCCN2CCN(c3ccccc3)CC2)c1 | 90.8 | n | 48.7 | n | n | u | n
CC(=O)c1c(C)[nH]c(C(=O)OCC(=O)Nc2nnc(-c3ccccc3)o2)c1C | 35 | n | n | n | n | n | n
CC1CN(C)C(C)C/C1=N/Oc1ccccc1[N+](=O)[O-] (stereo not given) | n | n | 41.5 | n | n | n | n
Cc1ccccc1NC(=O)C1CCN(S(=O)(=O)c2ccccc2)CC1 | x | n | n | x | x | x | x
CN1CCN(C(c2ccccn2)c2cc(Cl)c3cccnc3c2O)CC1 (stereo not given) | n | n | n | n | n | x | x
CCCCn1c(N)c(N(CC)C(=O)c2cccc(OCc3ccccc3)c2)c(=O)[nH]c1=O | n | n | n | n | n | n | n
COc1ccc(/C=N/NC(=O)CCn2cnc3ccccc32)cc1 | n | n | n | n | n | n | n

Assay outcomes (PubChem)
